# Screens: PubChem, Broad Institute
# TRPM1 prom inh: inhibitors of MITF-driven TRPM1 promoter in melanoma cells; SK-MEL-5 TRPM1 promoter luciferase, 24 h; inhibition, % at 12.5 µM; 330,000 compounds, 0.83% hits; AID 488899;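 active = mean inhibition across replicates of 60% or more, whatever share of single replicates reaches that level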
# PfHsp90 set2: reduces growth (ATP signal) of yeast expressing P. falciparum Hsp90; S. cerevisiae expressing PfHsp90, BacTiter-Glo ATP, 48 h; yeast lacking PDR1 and PDR3 efflux regulators; inhibition, % at 9.4 µM; 310,000 compounds, 0.32% hits; AID 504621;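 active = every replicate shows inhibition above about 80%, whatever the replicate mean, limit read from the data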
# NSD2 HMT inh: NSD2 (human) methyltransferase inhibition; O96028; NSD2 peptide methylation, AlphaScreen, 120 min; inhibition, % at 12.5 µM; 310,000 compounds, 0.54% hits; AID 743445; in the data active = inhibition above about 50%
# MITF TRPM1 HTS: increases MITF-driven TRPM1 promoter luciferase signal; SK-MEL-5 TRPM1-promoter luciferase, 24 h; % of positive control, neutral wells = 0; 300,000 compounds, 0.75% hits; activation, % at 12.5 µM; AID 588334;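 active = mean activation of at least 80% with every replicate also reaching 80%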
# N-glyco inh: N-linked glycosylation inhibition; D54 ERlucT glycosylation luciferase reporter, 24 h; percent of 100 nM tunicamycin response; reporter increase, % at 12.5 µM; 360,000 compounds, 0.23% hits; AID 588692;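 active = mean luciferase reporter signal, scaled so untreated is 0 and the glycosylation-blocking control 100, at or above a set limit in every replicate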;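 note: luciferase carries N-glycosylation sites so blocking glycosylation raises the light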
# Wnt act: activates Wnt/beta-catenin signaling in a reporter cell assay. activator, plate reader. AID 743398. activation, % at 9.35 µM. 300,000 compounds, 1.2% hits; in the data active = activation above about 30%, passing the limit was not always enough
# A number is an active result; - = inactive; . = not tested or not shown. Only some compounds are listed: those with a hit (about 2.9% of all), similar ones and a draw of the others.
SMILES,TRPM1 prom inh,PfHsp90 set2,NSD2 HMT inh,MITF TRPM1 HTS,N-glyco inh,Wnt act
Cc1ccsc1/C=N\NC(=O)c1ccc2c(c1)OCO2,-,.,-,.,-,39
Nc1ncnc2c1ncn2C1OC(COP(=O)(O)O)C(O)C1O (stereo unspecified),-,97,.,-,-,-
CCOC(=O)N1CCC(N2C(=O)c3ccccc3C2Nc2ccc3c(c2)OCCO3)CC1 (stereo unspecified),71,-,.,-,-,-
COCCCNC(=S)NNC(=O)c1ccc(C(C)(C)C)cc1,-,-,-,-,-,-
CC(C)CC(CCOCCO)NC(=O)OCc1ccccc1[N+](=O)[O-] (stereo unspecified),.,.,-,.,.,.
Cc1ccc2c(c1)[C@H]1[C@H](CO2)[C@H](c2ccccc2)[C@]2(C)C(=O)Nc3cc(Cl)ccc3C(=O)N12,-,-,.,-,-,.
O=C(C1=C(O)C(=O)N(c2nc3ccc(Cl)cc3s2)C1c1ccco1)c1ccco1 (stereo unspecified),-,-,-,-,-,32.6
CC(=O)Oc1ccccc1C(=O)C=Cc1cccc([N+](=O)[O-])c1,93,106,-,-,-,-
O=[N+]([O-])c1ncccc1OCCOc1ccc(Cl)cc1Cl,.,.,-,.,.,.
NS(=O)(=O)c1ccc(CCNC(=O)C(=O)NCC2OCCN2S(=O)(=O)c2ccc(F)cc2)cc1 (stereo unspecified),-,-,-,-,-,-
CC(C)n1cnc2c(Nc3ccc(F)c(Cl)c3)nc(NCCO)nc21,-,-,.,-,-,-
COC(=O)C1=C(C)N(C)C(=NCC2CC2)NC1c1ccc(F)cc1 (stereo unspecified),.,.,.,.,.,-
Cc1cccc(N/N=C2/COC(C)(C)CC2=O)c1,-,-,-,-,-,.
CCCCc1c(-c2ccccc2OC)ncn1C(C)c1ccccc1 (stereo unspecified),.,.,.,.,.,-
COCc1nc2oc3ccc(C)cc3c(=O)c2cc1C(=O)OC,-,-,-,91,-,-
Clc1ccc2nc(-c3cccc(Br)c3)c(Cc3ccccc3)n2c1,.,.,.,.,-,34
OC(COc1ccc(OCc2ccccc2)cc1)CN1CCOCC1 (stereo unspecified),-,-,-,-,-,.
COc1ccc2c(c1)C(=O)N1[C@H]3c4cc(Br)ccc4OC[C@@H]3[C@H](c3ccccc3)[C@]1(C)C(=O)N2,-,-,.,-,37.3,.
CCOc1cnn(-c2cc(Oc3ccc(C)cc3)ncn2)c(=O)c1Cl,-,-,-,-,-,.
C[C@@]12C(=O)Nc3cc(F)ccc3C(=O)N1[C@H]1c3ccccc3OC[C@@H]1[C@@H]2c1ccccc1,-,-,.,-,26.0,.
CC(=O)c1ccc(/C=C/c2nc3ccccc3n2C)o1,.,.,-,.,-,35
COc1cc2c(c(OC)c1OC)[C@@]1(c3ccccc3)CCCC[C@H]1[C@@H]2NC(=O)C(F)(F)F,.,.,.,.,.,-
CCOC(=O)c1sc(-c2ccc(C(F)(F)F)cc2)nc1O,-,105.8,-,-,-,-
CC(CC(=O)O)CC(=O)Nc1cc(C(F)(F)F)cc(C(F)(F)F)c1 (stereo unspecified),-,-,-,.,-,51
Cc1ccc(OCc2cc(C(=O)N(C)CCc3ccccn3)no2)cn1,-,-,-,-,-,-
SMILES,TRPM1 prom inh,PfHsp90 set2,NSD2 HMT inh,MITF TRPM1 HTS,N-glyco inh,Wnt act
O=C(NCc1cccnc1)c1cccc(S(=O)(=O)NCc2ccccc2)c1,-,-,-,-,-,-
O=C(OCC(=O)N(Cc1ccccc1)Cc1ccccc1)c1cccc(O)c1,-,-,-,-,-,-
O=C(O)/C=C/C(=O)Nc1ccc2c(c1)C(=O)c1ccccc1C2=O,-,-,.,-,-,50.4
O=C(CNC(=O)c1cccc(F)c1)N/N=C/c1cc(Br)ccc1OC(=O)/C=C/c1ccco1,67,-,-,-,-,-
CCCCCn1c2c(c(=N)c3ccccc31)CCC2,-,-,-,.,-,-
COc1ccc(-c2cc(C(=O)NN=Cc3ccc(O)c(OC)c3)[nH]n2)cc1,.,.,-,.,.,.
O=C1NC[C@@H](CCCCN2CCN(CCc3ccc(O)cc3)C(=O)C2=O)N(CCC2CCCCC2)C1=O,.,.,.,.,.,-
CCCNC1=C(N(C(C)=O)c2cccc(F)c2)C(=O)c2ccccc2C1=O,98,-,78,-,-,-
CC(C)=NNc1ncnc2nc[nH]c12,-,-,-,.,-,-
COC(=O)c1cccc(Nc2c3c(nc4ccccc24)CCC3)c1,-,-,-,.,-,-
C=CCN(C(=O)c1oc2c(Cl)cc(C)cc2c1C)C1CCS(=O)(=O)C1 (stereo unspecified),-,-,-,111.4,-,-
Cc1ccccc1NCC(=O)N/N=C/c1ccc[nH]1,.,.,-,.,.,.
CC1(C(=O)NS(=O)(=O)c2cccs2)CCN1C(=O)Cc1ccc(Cl)cc1Cl (stereo unspecified),.,.,-,.,-,-
O=C(NOCc1ccccc1)c1ccc(Cl)cc1,-,-,-,-,-,-
COc1ccc(S(=O)(=O)Nc2ccc(O)c(Sc3ncn[nH]3)c2)cc1,-,-,.,-,-,.
Clc1ccc(-c2nnc(SCc3cccc4ccccc34)n2-c2ccc(Cl)cc2)cc1,.,.,-,.,.,.
c1ccc(C2=NNC(c3ccccn3)=NN2)nc1,-,-,-,-,-,-
CCSc1nncn1/N=C/c1ccc(OC)c(OC)c1,-,-,-,.,-,-
Cc1ccc(-c2nn3c(C)nnc3c3ccccc23)cc1S(=O)(=O)NC(C)(C)CO,-,-,-,-,39,-
O=C(c1ccco1)N1CCCC(N2CCN(c3cccc(C(F)(F)F)c3)CC2)C1 (stereo unspecified),-,-,-,-,-,-
CCOc1ccccc1C(=O)Nc1ccc2nc(C)[nH]c(=O)c2c1,.,.,-,.,.,.
CC(=O)N(C1=C(N)C(=O)c2ccccc2C1=O)C(C)C,-,-,81,-,-,-
COC(=O)C1=C(C)N(C)C(=NCc2cc(OC)c(OC)c(OC)c2)NC1c1ccc(Cl)cc1 (stereo unspecified),.,.,.,.,.,-
Cc1cc(NC(=O)CCCS(=O)(=O)c2nc(-c3cccs3)cc(C(F)(F)F)n2)no1,95,-,-,-,-,-
O=C(CN1C(=O)NC2(CCOc3ccccc32)C1=O)Nc1cccc(Cl)c1 (stereo unspecified),-,-,-,-,-,-
COc1ccc(CCNC(=O)c2cc(-c3ccco3)on2)cc1OC,-,-,-,-,63,103
Cc1cc(C)cc(NC(=O)c2cc(C)n(Cc3cccs3)c2C)c1,-,-,-,103,-,-
